Experimental data published in PubChem BioAssay AID1903 (Southern Research Specialized Biocontainment Screening …, 2009).
The campaign covered roughly 310,000 compounds. About 1,200 (0.39%) were called active. No rule for the calls is given here. Only a sample is shown. Entries with a potency or affinity are not part of this list.

Target: Large T antigen (Simian virus 40) (UniProt P03070)
Test: TAg ATPase/helicase activity blockers – biochemical (AID 1903)
Conditions: SV40 large T antigen ATPase/helicase inhibition assay; at 20 µM; hits give high values

Sequence of Large T antigen (Simian virus 40) (P03070 whole entry, looked up): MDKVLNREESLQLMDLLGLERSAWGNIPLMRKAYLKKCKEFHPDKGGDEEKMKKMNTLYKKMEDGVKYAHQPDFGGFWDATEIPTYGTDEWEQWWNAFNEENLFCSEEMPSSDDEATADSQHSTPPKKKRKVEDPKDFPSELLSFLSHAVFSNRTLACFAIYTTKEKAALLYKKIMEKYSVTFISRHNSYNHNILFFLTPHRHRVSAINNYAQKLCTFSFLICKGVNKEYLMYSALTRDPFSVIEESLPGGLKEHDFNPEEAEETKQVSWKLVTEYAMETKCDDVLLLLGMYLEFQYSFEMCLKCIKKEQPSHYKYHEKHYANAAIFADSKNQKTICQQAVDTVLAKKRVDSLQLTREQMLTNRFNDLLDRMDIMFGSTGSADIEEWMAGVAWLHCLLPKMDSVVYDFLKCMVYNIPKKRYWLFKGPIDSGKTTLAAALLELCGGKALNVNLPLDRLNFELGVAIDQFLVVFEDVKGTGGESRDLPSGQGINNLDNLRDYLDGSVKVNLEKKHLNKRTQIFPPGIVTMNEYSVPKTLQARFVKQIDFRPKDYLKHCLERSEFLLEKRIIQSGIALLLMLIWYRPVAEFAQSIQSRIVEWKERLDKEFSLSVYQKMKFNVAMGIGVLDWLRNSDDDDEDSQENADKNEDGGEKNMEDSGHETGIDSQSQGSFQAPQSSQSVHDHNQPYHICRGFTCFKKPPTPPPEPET

inhibition, inactive:
O=C(CSc1ccc(Cl)cc1)NNC(=O)c1cccnc1 28.6%
O=c1nccc(N/N=C/c2ccccc2)[nH]1 2.59%
C#CCOCCOCCOCCNc1nc(N2CCN(C(=O)CCCCCCCCCCNC(=O)[C@H]([C@@H](C)CC)n3cc(CCCCN=C(N)N)nn3)CC2)nc(N2CCN(C(=O)CCCCCCCCCCNC(=O)[C@H](CO)n3cc(CCCCCN)nn3)CC2)n1 28.3%
C#CCOCCOCCOCCNc1nc(N2CCN(C(=O)CCCCCCCCCCNC(=O)[C@H](CCCCN)n3cc(CCO)nn3)CC2)nc(N2CCN(C(=O)CCCCCCCCCCNC(=O)[C@H](CCCN=C(N)N)n3cc(C[C@@H](C)CC)nn3)CC2)n1 30.2%
C#CCOCCOCCOCCNc1nc(N2CCN(C(=O)CCCCCCCCCCNC(=O)[C@H](CCCCN)n3cc(CCCC(=O)O)nn3)CC2)nc(N2CCN(C(=O)CCCCCCCCCCNC(=O)[C@H](CCCN=C(N)N)n3cc(C[C@@H](C)CC)nn3)CC2)n1 15.3%
C#CCOCCOCCOCCNc1nc(N2CCN(C(=O)CCCCCCCCCCNC(=O)[C@@H](CCSC)n3cc(CCO)nn3)CC2)nc(N2CCN(C(=O)CCCCCCCCCCNC(=O)[C@H]([C@@H](C)CC)n3cc(CCCCN=C(N)N)nn3)CC2)n1 5%
C#CCOCCOCCOCCNc1nc(N2CCN(C(=O)CCCCCCCCCCNC(=O)[C@H](CCCCN)n3cc(C[C@@H](C)CC)nn3)CC2)nc(N2CCN(C(=O)CCCCCCCCCCNC(=O)[C@H](CCCN=C(N)N)n3cc(C[C@@H](C)CC)nn3)CC2)n1 35.8%
C#CCOCCOCCOCCNc1nc(N2CCN(C(=O)CCCCCCCCCCNC(=O)[C@H](CO)n3cc(CCCSC)nn3)CC2)nc(N2CCN(C(=O)CCCCCCCCCCNC(=O)[C@H](CCCN=C(N)N)n3cc(C[C@@H](C)CC)nn3)CC2)n1 20.2%
C#CCOCCOCCOCCNc1nc(N2CCN(C(=O)CCCCCCCCCCNC(=O)[C@H](CO)n3cc(CCCCCN)nn3)CC2)nc(N2CCN(C(=O)CCCCCCCCCCNC(=O)[C@H](CCCN=C(N)N)n3cc(C[C@@H](C)CC)nn3)CC2)n1 36.3%
C#CCOCCOCCOCCNc1nc(N2CCN(C(=O)CCCCCCCCCCNC(=O)[C@H](CCCCN)n3cc(CCO)nn3)CC2)nc(N2CCN(C(=O)CCCCCCCCCCNC(=O)[C@H](CCCCN)n3cc(C[C@@H](C)CC)nn3)CC2)n1 22.1%
NS(=O)(=O)c1ccc(CCNC(=O)C(=O)Nc2cc3c4c(c2)CC(=O)N4CCC3)cc1 10.2%
CCN(C(=O)COC(=O)c1cncc(Br)c1)C1CCS(=O)(=O)C1 (stereo unspecified) 2.6%
CN(C)S(=O)(=O)c1cccc(COC(=O)c2ccc(Cl)cc2O)c1 4.75%
CCn1ccnc1CNC(=O)CC1C(=O)NCCN1Cc1ccc(OC)cc1OC (stereo unspecified) 8.33%
CC(OC(=O)c1ccc(NS(=O)(=O)c2cccs2)cc1)C(=O)N(C)C1CCCCC1 (stereo unspecified) 12.6%
O=C(NCCCO)c1ccc2[nH]c3c(c2c1)CCCC3 2.41%
COc1ccccc1OC(C)C(=O)Nc1nc(-c2ccc(S(=O)(=O)N3CCOCC3)cc2)cs1 (stereo unspecified) -2.76%
O=C(O)CCC(=O)NNC(=O)c1ccc([N+](=O)[O-])cc1 24.3%
CN1CCN(c2ccccc2NC(=O)c2ccc(N3CCCCC3)c([N+](=O)[O-])c2)CC1 1.97%
COc1cc(C(=O)NCc2nnc(SCC(=O)NC3CCCCC3)o2)cc(OC)c1OC 9.82%
CNC(=S)N(CCCO)Cc1cc2cc3c(cc2[nH]c1=O)OCO3 4.07%
N#Cc1cc2c(nc1SCC(=O)Nc1sc3c(c1C#N)CCC3)CCCCCC2 -1.85%
Cc1nc(NC(=O)CCl)sc1C(=O)N(C)C 22.7%
C#CCOCCOCCOCCNc1nc(N2CCOCC2)nc(N2CCN(C(=O)CCCCCCCCCCNC(=O)[C@H]([C@@H](C)CC)n3cc(CCCCN=C(N)N)nn3)CC2)n1 5.58%
C#CCOCCOCCOCCNc1nc(N2CCN(C(=O)CCCCCCCCCCNC(=O)[C@H]([C@@H](C)CC)n3cc(CCCCN=C(N)N)nn3)CC2)nc(N2CCN(C(=O)CCCCCCCCCCNC(=O)[C@@H]([C@H](C)O)n3cc(C)nn3)CC2)n1 7.94%
CCOC(=O)c1cc(-c2ccc(OC)cc2)n(CCC(=O)NCCN2CCC(C)CC2)c1C 5.63%
CCN(CC)C(=O)Cn1cnc2ccccc2c1=O 5.63%
CCCN1C(=O)/C(=C/c2ccc(C)o2)NC1=S 33.1%
CCOc1ccc(N2C(=O)/C(=C/c3ccc(C)o3)N(C)C2=S)cc1 15.8%
COc1ccc(N2C(=O)/C(=C/c3cccs3)NC2=S)cc1 14.1%
COc1ccc(N2C(=O)C3CC(C)=C(C)CC3C2=O)c(OC)c1 (stereo unspecified) 11.1%
Cc1ccc(/C=C2/C(=O)N(c3ccccc3)C(=S)N2C)o1 6.66%
Cc1ccc(/C=C2/NC(=O)N(c3ccccc3)C2=O)o1 22.8%
Cc1ccc(/C=C2\C(=O)Nc3ccccc32)o1 11.2%
O=C1/C(=C\c2ccco2)NC(=S)N1c1ccccc1 35.2%
COc1cc(O)c(C(CC(=O)N2CCCC(C)C2)c2ccc3c(c2)OCO3)c(OC)c1 (stereo unspecified) 6.43%
Cn1cccc1C(=O)NNC(=O)c1ccccc1Br 8.13%
CC1(C)CC(=O)/C(=C(\O)Cc2ccccc2)C(=NCCCCCC(=O)O)C1 4.38%
CCCCNCc1cccn1-c1ccccc1 24.7%
COc1c(C)cccc1C(=O)Nc1ccc(OCC(=O)N2CCOCC2)cc1C 14.7%
COCC(=O)N/N=C\c1ccccc1OC/C=C/c1ccccc1 4.69%
C=CCOc1ccc(C=Nc2ccc(OC)cc2)c(O)c1 28.3%
COc1ccc(N=Cc2[nH]c3ccccc3c2O)cc1 13.7%
Cc1csc(NC(=O)CSc2nnc(-c3ccccc3)o2)n1 -6.99%
O=C(N/N=C/c1ccc(O)cc1)c1cc(-c2ccccc2)nc2ccccc12 14.6%
COc1cc(/C=N/NC(=O)c2cc(-c3ccccc3)nc3ccccc23)ccc1O 25.1%
CCn1c(SCC(=O)N/N=C/c2cc(OC)c(O)c(OC)c2)nc2ccccc21 -7.37%
Cc1cc(SCC(=O)N/N=C/c2ccc(O)cc2O)nc2ccccc12 7.95%
Cn1c(SCC(=O)N/N=C/c2ccncc2)nc2ccccc21 2.44%
COc1cc(/C=N/NC(=O)CSc2nc3ccccc3n2C)cc(OC)c1OC -1.56%
Cc1cc(SCC(=O)N/N=C/c2ccc(C(=O)O)cc2)nc2ccccc12 6.65%
CCn1c(SCC(=O)N/N=C/c2ccc(OC)c(OC)c2)nc2ccccc21 6.02%
C#CCOCCOCCOCCNc1nc(N2CCN(C(=O)CCCCCCCCCCNC(=O)[C@@H](CCC(=O)O)n3cc(CCCCCN)nn3)CC2)nc(N2CCN(C(=O)CCCCCCCCCCNC(=O)[C@H](CO)n3cc(CCCCCN)nn3)CC2)n1 31.5%
CCOC(=O)C1=C(C)N(C)C(=S)N(C)C1c1ccc(OC)cc1 (stereo unspecified) -2.82%
CCOc1cc2sc(N3CCC(C(=O)NCCCN4CCCC4=O)CC3)nc2cc1Br 12.1%
Cc1ccc(C(=O)NCCc2n[nH]c(=S)n2C)cc1 10.6%
CCC(=O)N1c2ccccc2[C@@H](N(C(C)=O)c2ccccc2)C[C@H]1C 4.31%
O=C(c1ccccc1)N1CCN(C2CC3CCC2C3)CC1 (stereo unspecified) 6.45%
O=C1/C(=C/c2ccc(F)cc2)SC(=S)N1CC(=O)N1CCCCC1c1cccnc1 (stereo unspecified) 18.2%
CCOC(=O)c1c(C)n(C)c2c(C)cc(O)c(OC(C)=O)c12 1.3%
COC(=O)c1ccc(N)c(CS(=O)(=O)c2ccc(Cl)cc2)c1 -0.68%
OCC1(Cc2ccccc2)CCCN(Cc2ccc3c(c2)OCCO3)C1 (stereo unspecified) 10.8%
CC(C)n1cnc2cc(NCc3nc4ccccc4n3C)ccc21 20.2%
Cc1ccc(C(=O)Nc2nnc(CC(=O)N/N=C/c3ccc(O)c(O)c3)s2)cc1 19.4%
O=C(Cc1nnc(NC(=O)c2ccccc2)s1)N/N=C/c1ccc(O)cc1 17.1%
O=C(CSc1nc2ccccc2o1)N/N=C/c1ccccc1 12.4%
O=C(CSc1nc2ccccc2o1)N/N=C/c1ccc(C(=O)O)cc1 16.5%
CCN(CC(=O)Nc1c(F)cccc1F)C(=O)/C=C/c1ccc(Br)s1 18.8%
Oc1ccc(-c2cn3c(n2)SCC3)cc1 28.9%
Cc1ccc(-c2cn3c(n2)SCC3)cc1 23.1%
Cc1ccc(C)c(S(=O)(=O)N2CCCCC2CCNC(=O)C(=O)NCc2cccnc2)c1 (stereo unspecified) 11.7%
CN(C)CCn1c(COc2ccccc2)nc2ccccc21 27.6%
COc1ccc(N2CCN(C(=S)NCc3ccc(C)cc3)CC2)cc1 5.85%
CCCCCC(=O)NC(NC(=S)Nc1ccc(S(N)(=O)=O)cc1)C(Cl)(Cl)Cl (stereo unspecified) 7.24%
O=C(Nc1cccc(-n2cnnn2)c1)c1cccs1 6.94%
O=C(Nc1cccc(N2CCCC2)c1)c1cccs1 7.12%
